Assay outcomes from PubChem BioAssay.
TROY signal inh: blocks TROY-dependent signaling in reporter cells. AID 1347056. inhibition, % at 10 µM. Q293 LMP1-TROYcd NF-kB luciferase reporter, 4 h. 0.98% of 360,000 active;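 active = compounds whose plate-normalised and pattern-corrected inhibition of the luciferase reporter signal at the single screening dose is 50% or more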
HIF-2a block: blocks HIF-2a reporter activity; 786-0 RCC cells HIF-2a reporter, luciferase luminescence, overnight; inhibition, % at 18.8 µM; 0.72% of 360,000 active; AID 624352;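 active = inhibition of the luminescence signal of 40% or more relative to plate controls, in a single-dose primary screen at 18.75 µM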
TWEAK Fn14 block: TWEAK-Fn14 signaling inhibition. 2% of 360,000 active. inhibition, % at 10 µM. TWEAK-stimulated Fn14 reporter cells, luciferase luminescence, 8 h; in the data active = inhibition above about 50%
Peg3 promoter: inhibitors of Peg3 promoter | HeLa PEG-Prom luciferase reporter, luminescence, overnight | inhibition, % at 20 µM | 1.7% of 360,000 active | AID 588405;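 active = inhibition of at least 50% at 20 µM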
CF NFkB inh: inhibitors of cystic fibrosis induced NF-kB | KKLEB NF-kB-GFP reporter, PAF-induced, GFP fluorescence overnight | inhibition, % at 5 µM | 0.86% of 360,000 active | AID 588850;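 active = at least 50% inhibition at 5 µM, scaled per plate between neutral and stimulator controls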;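 note: PAF is a Pseudomonas aeruginosa culture filtrate used as stimulus; plate controls were PAF-stimulated DMSO wells for no effect and unstimulated DMSO wells for full effect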
KKLEB cytotox: counter-screen for CF NF-kB inhibitors: cytotoxicity; KKLEB CF airway cells viability, ATPlite luminescence, overnight; hits give low values; cells stimulated with P. aeruginosa culture filtrate; activity change (cytotoxicity), % at 5 µM; 0.36% of 360,000 active; AID 602141;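 active = corrected activity change at or below -50% at 5 µM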
An asterisk follows results filed as active; . = no result shown. Sampled rows, rich in hits. Any-hit rate of the full collection: about 4%.

SMILES	TROY signal inh	HIF-2a block	TWEAK Fn14 block	Peg3 promoter	CF NFkB inh	KKLEB cytotox
CC1CCCC(C)N1CCCNC(=O)c1csc2c1CCCCC2 (centres undefined)	-3.0	2.5	-9.7	4.4	6.4	-6.6
Cc1ccc2c(c1)/C(=C/c1ccccc1F)C(=O)N2	-28.8	21.4	11.1	11.8	-7.5	10.5
CC12CCC(=O)C=C1CCC1C2C(O)CC2(C)C1CCC2(O)C(=O)CO (centres undefined)	19.8	23.7	-20.1	-15.2	61.2*	21.0
Cc1ccc(Cl)cc1N1CCN(C(=O)CCS(=O)(=O)c2ccc3c(c2)NC(=O)CO3)CC1	45.1	13.5	38.7	33.5	3.7	8.0
CCOc1ccc(Cl)cc1S(=O)(=O)N1CCC(C(=O)NCc2ccncc2)CC1	-5.6	15.5	18.0	-2.2	3.0	-3.0
CC(C)[C@@H](CO)NS(=O)(=O)c1ccc(Br)cc1F	-12.6	9.4	-6.2	-13.9	3.4	3.8
Cc1cc(C)n(-c2ccc(NC(=O)C3CCCCN3C(=O)c3ccoc3C)cc2)n1 (centres undefined)	0.7	-0.9	-0.7	-1.0	-4.7	-5.3
COc1cc2nc(N3CCN(C(=O)c4ccco4)CC3)nc(N)c2cc1OC	-12.0	-2.5	-32.4	56.2*	-21.2	1.9
CN1OC[C@@H]2CN(Cc3cc(Cl)cc(Cl)c3)[C@H](c3cccc(-c4ccc(C#N)cc4)c3)C[C@@H]21	-13.9	-0.4	16.7	12.7	6.9	-21.9
Fc1ccc(-c2cn3ccccc3n2)cc1	-0.6	-154.2	35.3	-246.2	-20.3	-17.0
CCCN1CCC(=O)N([C@H](CSc2ccc(C)cc2)c2ccccc2)CC1	50.1*	-239.2	37.0	-192.9	16.8	1.1
Clc1c(Cl)c(Cl)c2n[nH]nc2c1Cl	59.9*	8.2	-23.0	15.0	39.1	-6.8
Cc1ccc2nc(-c3ccc4c(c3)NC(=O)CO4)cn2c1	6.5	-332.2	-10.8	-282.3	-4.1	-18.4
Cn1nnnc1SCC(=O)N1c2ccccc2Sc2ccccc21	11.4	13.8	-10.9	4.2	-9.3	3.4
Oc1ccc2ccccc2c1N=Nc1ccc(F)cc1	-42.1	-103.5	-2.5	-55.3	-16.6	8.0
O=C(/C=C/c1ccc(Cl)cc1)c1ccc([N+](=O)[O-])o1	30.6	49.0*	88.1*	106.6*	95.8*	-48.4
COc1ccc(N(CC(=O)N/N=C(\C)c2ccc(OC)c(OC)c2)S(=O)(=O)c2ccccc2)cc1	12.6	15.5	-0.9	5.1	12.0	-1.8
COc1ccc(NCc2nnc(SCc3ccc(Cl)cc3)n2-c2ccccc2)cc1	59.8*	-18.4	16.5	37.4	33.3	-9.5
O=C(Nc1ccc(N2CCN(C(=O)c3ccc(Cl)cc3)CC2)cc1)c1ccc2c(c1)OCCO2	69.5*	-12.7	91.7*	22.8	-7.3	14.1
COc1ccc(/C=N\NC(=O)/C(=C\Nc2nccc(C)n2)NC(=O)c2ccccc2)cc1	.	-11.8	70.7*	-13.7	4.3	-4.6
O=c1c2cc(NC(=S)NCCN3CCCCCC3)ccc2nc2n1CCCCC2	-13.1	3.7	8.4	11.6	17.2	1.2
Cc1cc(-c2ccc(F)cc2)n2ncc(-c3ccccc3)c2n1	78.7*	-50.4	86.5*	-144.4	-14.6	-23.0
CCOC(=O)C1=CN(CC)S(=O)(=O)NC1c1cccc(OC)c1 (centres undefined)	0.3	6.8	8.6	-6.3	16.3	-16.8
O=C(CNC(=O)c1cccc(Br)c1)N/N=C/c1cc(Br)cc(Br)c1O	-5.2	15.2	7.0	54.3*	16.4	1.4
COc1ccc(CCNC(=O)c2cccc(S(=O)(=O)N3CCc4ccccc4C3)c2)cc1	25.8	17.5	26.8	13.2	14.3	5.6
SMILES	TROY signal inh	HIF-2a block	TWEAK Fn14 block	Peg3 promoter	CF NFkB inh	KKLEB cytotox
Oc1c(N=Nc2ccc(F)cc2)ccc2ccccc12	38.4	-135.0	54.4*	-177.5	3.1	-23.1
COCc1cc(C)nc(OCC(=O)N/N=C/c2ccco2)c1C#N	11.0	4.5	-17.2	5.5	-11.9	2.2
Brc1cc2c(cc1/C=N/Nc1nc3ccccc3s1)OCO2	78.8*	-230.2	57.3*	-99.1	3.5	3.6
Cc1cc(C(=O)CCl)c(C)n1-c1c(C)n(C)n(-c2ccccc2)c1=O	2.7	18.1	23.9	59.5*	39.3	6.4
CCCS(=O)(=O)c1nc(S(=O)(=O)c2ccc(C)cc2)c(N2CCC3(CC2)OCCO3)s1	-4.5	20.1	3.0	16.2	14.8	-4.7
COc1ccc(-c2sc3ccccc3c2-c2ccc(O)cc2)cc1	-4.7	5.7	29.2	42.1	1.4	12.3
CCCOc1ccc(/C=N/Nc2ccccc2[N+](=O)[O-])c(O)c1	90.5*	5.0	98.2*	26.4	-16.3	-1.5
CCOC(=O)O[C@]1(C(=O)COC(=O)CC)CC[C@H]2[C@@H]3CCC4=CC(=O)C=C[C@]4(C)[C@H]3[C@@H](O)C[C@@]21C	14.5	15.7	8.0	-30.4	76.7*	9.3
Cc1ccc(CNC(=O)Cn2cnc3c(NC(=O)OCc4ccccc4)ncnc32)o1	9.5	-23.1	8.5	-25.4	3.4	19.6
CC1=NN(c2ccc(C)cc2)C(=O)/C1=C/c1ccc(-c2cc([N+](=O)[O-])ccc2O)o1	49.8	-13.5	-10.7	17.3	54.1*	-41.3
CCc1ccc(-c2cc(C(=O)N/N=C/c3c[nH]c4ccccc34)[nH]n2)cc1	33.9	-121.7	58.6*	-132.1	18.4	-22.7
COc1cc2c(cc1OC)C(=O)C(Br)CC2 (centres undefined)	15.0	8.1	15.6	65.3*	69.5*	-16.1
Cc1c(CCOC(=O)C23CC4CC(CC(C4)C2)C3)sc[n+]1Cc1ccccc1	-1.1	7.5	-2.8	0.7	-6.2	-1.9
COc1cc(OC)cc(C(=O)Oc2ccc(/C=N/Nc3nc4ccccc4s3)cc2OC)c1	-58.5	-197.9	-27.2	-265.1	-8.3	-5.2
CN(C(=O)COC(=O)c1ccc(S(=O)(=O)N2CCOCC2)cc1)c1ccccc1	7.9	5.4	4.5	13.4	1.1	5.8
O=C(C[C@@H]1C=C[C@H](NS(=O)(=O)c2ccccc2F)[C@@H](CO)O1)NCCCN1CCOCC1	.	9.9	.	.	.	.
Cc1cccnc1NC(=O)c1ccc(OCC2CCCO2)cc1 (centres undefined)	-30.0	-106.3	-16.7	-37.2	15.0	-23.6
COC(=O)c1ccccc1S(=O)(=O)NNC(=O)Nc1ccccc1	32.7	-1.9	68.8*	-2.2	-33.7	8.1
CCOC(=O)C(C(=O)OCC)C(Nc1ccc(Br)cc1)c1ccccc1 (centres undefined)	4.9	23.7	54.1*	11.1	25.2	-9.3
O=C(OCC(=O)N(CCc1ccccc1)Cc1ccccc1)c1cccc(S(=O)(=O)N2CCOCC2)c1	9.6	6.9	-15.8	9.0	24.8	-9.7
COc1ccc(C(=O)/C=C/Sc2nc3ccccc3o2)cc1	37.4	26.2	61.3*	90.8*	54.4*	-10.0
